Assay outcomes as filed in PubChem.
hNpr1 antagonist – human Npr1 receptor antagonism. AID 1347048. HEK293 hNpr1 GloSensor cGMP, ANP-stimulated luminescence. Potency, µM (doses to about 46.3 µM), for the others: at the highest dose activity change, negative = inhibition, actives largely listed as inhibitors. 76,000 compounds, 1.6% hits; calls by dose curve; also: nearly all actives have a fitted effect of over 60% in size
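Compound pre-incubated 30 min at room temperature on GloSensor-loaded HEK293 cells stably carrying hNpr1 and the pGS-40F cGMP biosensor. Stimulation uses hNppA at 0.1 nM final; luminescence is taken at baseline and 20 min post-agonist.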
Luciferase inh – Photinus pyralis luciferase inhibition; purified P. pyralis luciferase, luminescence, biochemical; Potency, µM (series often up to 115 µM), most hits filed as inhibitors; 76,000 compounds, 2.5% hits; AID 1347043; also: nearly all actives have a fitted effect of over 65% in size
Target sequence (P08659 whole entry, looked up): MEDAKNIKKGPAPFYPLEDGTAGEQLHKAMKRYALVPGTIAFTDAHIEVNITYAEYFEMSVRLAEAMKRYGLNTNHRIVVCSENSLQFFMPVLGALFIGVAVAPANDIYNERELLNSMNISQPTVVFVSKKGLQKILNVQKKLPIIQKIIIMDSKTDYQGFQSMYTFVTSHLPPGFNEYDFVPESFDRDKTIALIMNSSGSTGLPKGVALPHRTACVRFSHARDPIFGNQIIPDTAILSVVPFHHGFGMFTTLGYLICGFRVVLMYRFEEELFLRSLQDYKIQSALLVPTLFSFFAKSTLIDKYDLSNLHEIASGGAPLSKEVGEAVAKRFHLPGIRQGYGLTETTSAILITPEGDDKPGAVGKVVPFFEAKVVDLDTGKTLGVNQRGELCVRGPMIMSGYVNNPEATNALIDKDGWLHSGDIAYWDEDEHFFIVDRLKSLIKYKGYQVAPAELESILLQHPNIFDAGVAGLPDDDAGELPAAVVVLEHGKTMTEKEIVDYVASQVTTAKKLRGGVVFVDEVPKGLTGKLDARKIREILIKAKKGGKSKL
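Purified 10nM P. pyralis luciferase with 10uM D-luciferin and 10uM ATP in 50mM Tris acetate pH 7.5, 10mM Mg acetate, 0.01% Tween-20, 0.05% BSA. qHTS titration; luminescence read by CCD imager.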
HEK293 tox – kills HEK 293 cells. HEK 293 viability, ATP luminescence (CellTiter-Glo), 48-72 h. Potency, µM (highest dose often 115 µM), without a hit: top-dose activity change, negative = cytotoxicity, most hits filed as inhibitors. 94,000 compounds, 6.6% hits. AID 1345083; also: nearly all actives have a fitted effect of over 60% in size
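Cells seeded first (HEK 293, 250 cells/well), then compound added by pintool. Incubation ran 48 or 72 hr at 37 degree Celsius. CellTiter-Glo was added and luminescence imaged after 10 min at room temperature.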
NIH3T3 tox – NIH 3T3 cell cytotoxicity | 94,000 compounds, 4.3% hits | Potency, µM (series often up to 96.7 µM), for inactives: at the top dose activity change, negative = cytotoxicity, most hits filed as inhibitors | NIH 3T3 viability, CellTiter-Glo ATP luminescence, 48-72 h; also: nearly all actives have a fitted effect of over 55% in size
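NIH 3T3 cells at 400 cells/well received 23 nL of compound by pintool and were incubated 48 or 72 h at 37 °C. Viability was read as ATP-coupled CellTiter-Glo luminescence.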
* hit, by the source's call; [ ] = remark or other dose. Only some compounds are listed: those with a hit (about 11% of all), similar ones and a draw of the others. Unless noted, calls follow the shape of the dose curve; as a rule, active = well fitted curve in the direction sought with a large enough effect; inconclusive = small, poorly fitted or top-dose-only effect, or another doubt; inactive = no such curve, though single readings can be large; an effect the other way counts as inactive or inconclusive. % is scaled to controls: 0 for no effect and ±100 for the full control effect; potency is read from the fitted curve at half-maximal effect.

`COc1ccc(NC(=O)COc2ccc(-c3nnc4n3CCCC4)cc2)c(OC)c1` gave hNpr1 antagonist 3%, Luciferase inh inactive, HEK293 tox -15% and NIH3T3 tox inconclusive.
Screening COc1ccc(OC)c(CN2CCCn3nc(C)c(-c4cccnc4N4CCOCC4)c32)c1 returned hNpr1 antagonist -18%, Luciferase inh inactive, HEK293 tox -29% and NIH3T3 tox inconclusive.
Cc1noc(C)c1-c1cc2c(cc(-c3ccccc3)n2C)c(Nc2ccncn2)n1 was read as hNpr1 antagonist -17%[70.6 µM], Luciferase inh inactive, HEK293 tox 32µM* and NIH3T3 tox inconclusive.
`CN(C)c1ccc(CN2CCNc3cc(Nc4cccnc4)ncc3C2)cc1` gave hNpr1 antagonist -9%[70.6 µM], Luciferase inh 63µM*, HEK293 tox inconclusive and NIH3T3 tox inconclusive.
For COc1ccc(-c2noc(-c3nc(C)no3)n2)cc1 the results were hNpr1 antagonist 4%, Luciferase inh inactive, HEK293 tox -2% and NIH3T3 tox 3%.
`COCCNC(=O)[C@H]1C[C@H](Oc2ccccc2)CN1C(=O)NCc1ccc(C)cc1` gave hNpr1 antagonist 0%, Luciferase inh inactive, HEK293 tox inactive and NIH3T3 tox -5%.
For CCCCn1c(=O)c(C(=O)N2CCN(C(=O)Nc3ccc(Cl)cc3)CC2)nc2cccnc21 the results were HEK293 tox -24% and NIH3T3 tox inconclusive.
COc1cccc(CCC2CCCN(C(=O)c3ccc(OC)o3)C2)c1 (stereo not drawn) was read as hNpr1 antagonist -19%, Luciferase inh inactive, HEK293 tox 35µM* and NIH3T3 tox inconclusive.
`COCCNC(=O)C1CCCN1Cc1cccc(-c2ccc(C)c(Cl)c2)c1` (stereo not drawn) gave HEK293 tox 40µM* and NIH3T3 tox 35µM*.
Screening COc1ccc(OC)c(NC(=O)c2ccc3c(c2)C(O)CCCCCN3C)c1 (stereo not drawn) returned hNpr1 antagonist inconclusive, Luciferase inh inactive, HEK293 tox inconclusive and NIH3T3 tox inconclusive.
COc1cc(OC)cc(C(=O)N2CCC(Cc3nc(-c4cnccn4)no3)CC2)c1 was read as hNpr1 antagonist 9%, Luciferase inh inactive, HEK293 tox 15% and NIH3T3 tox -21%.
COc1cccc(-c2cnc([C@@H]3COCCN3Cc3cnc4ccccc4c3)[nH]2)c1 was read as hNpr1 antagonist -28%[70.6 µM], Luciferase inh inactive, HEK293 tox 100µM* and NIH3T3 tox -22%[138 µM].
COc1cccc(N2CCN(c3nc(C(=O)NCc4ccco4)cs3)CC2)c1 was read as hNpr1 antagonist -9%, Luciferase inh inactive, HEK293 tox 45µM* and NIH3T3 tox inconclusive.
Screening O=C1[C@@H]2C[C@@H](CN2C2CCCC2)Oc2ccccc2N1Cc1ccccc1 returned hNpr1 antagonist -29%[70.6 µM], Luciferase inh inactive, HEK293 tox 100µM* and NIH3T3 tox inconclusive.
`Cc1noc(C)c1[S+](=O)([O-])N1CCC2(CCN(Cc3cccs3)c3ccccc3O2)CC1` gave hNpr1 antagonist -19%, Luciferase inh inactive, HEK293 tox inconclusive and NIH3T3 tox inconclusive.
For Clc1ccc(-c2cnc([C@@H]3COCCN3C3CCNCC3)[nH]2)s1 the results were hNpr1 antagonist -5%[70.6 µM], Luciferase inh inactive, HEK293 tox inconclusive and NIH3T3 tox -5%[174 µM].
`COc1ccc(F)cc1-c1cccc(C(=O)NCCNC(=O)Cc2cccc(Cl)c2)c1` gave HEK293 tox inconclusive and NIH3T3 tox 40µM*.
For CC(=O)N1CCC(C(=O)N2CCCC(c3nc4ccncc4[nH]3)C2)CC1 (stereo not drawn) the results were HEK293 tox -8% and NIH3T3 tox -17%.
Screening COc1ccc2[nH]c(C[C@@H]3C[C@@H](C(C)C)[C@H](CNC(C)=O)C=C3C)nc2n1 returned hNpr1 antagonist -2%[70.6 µM], Luciferase inh inactive, HEK293 tox 71µM* and NIH3T3 tox inconclusive.
Screening CN(C)C[C@@H]1CN(Cc2ccccc2)C[C@H]1NC(=O)c1cccs1 returned HEK293 tox inconclusive and NIH3T3 tox -28%.
COc1ccc(N2C(=O)C3(CCCCC3)C2C(=O)NCCCN2CCCCC2)cc1 (stereo not drawn) was read as hNpr1 antagonist 4%, Luciferase inh inactive, HEK293 tox -12% and NIH3T3 tox inactive.
For O=C(Cc1ccc(F)cc1)N1CCCC(C(=O)N2CCC(N3CCOCC3=O)CC2)C1 (stereo not drawn) the results were HEK293 tox -7% and NIH3T3 tox -15%.
For O=C(c1ccccc1Cl)N1CCN(c2nccc(Nc3ccccc3Cl)n2)CC1 the results were HEK293 tox 45µM* and NIH3T3 tox inconclusive.
Screening c1ccc(-c2noc(-c3cncnc3N3CCN(c4ccccc4)CC3)n2)cc1 returned hNpr1 antagonist -21%, Luciferase inh inconclusive, HEK293 tox 45µM* and NIH3T3 tox inconclusive.
For COc1ccccc1-c1cc(C(=O)N2CCN(c3ncccn3)CC2)nn2cccc12 the results were HEK293 tox inactive and NIH3T3 tox inactive.
COc1ccc(-c2ccc(C(=O)N3CCN([S+](=O)([O-])c4c(C)noc4C)CC3)cc2)nn1 was read as HEK293 tox -26% and NIH3T3 tox -30%.
Screening CN1CCN(C(CN)C2CCCCC2)CC1 (stereo not drawn) returned HEK293 tox inconclusive and NIH3T3 tox 45µM*.
CCCC(=O)Nc1ccc2c(N3CCOCC3)ncnc2c1 was read as hNpr1 antagonist 4%, Luciferase inh inactive, HEK293 tox -14% and NIH3T3 tox inconclusive.
`CC(C)NC(=O)c1ccnc(-c2nnc3ccc(Nc4ccccc4)nn23)c1` gave hNpr1 antagonist 2%[70.6 µM], Luciferase inh inactive, HEK293 tox inconclusive and NIH3T3 tox inconclusive.
O=C1CO[C@H]2CN(Cc3c[nH]c4ccccc34)C[C@H]2N1Cc1ccc(F)cc1 was read as hNpr1 antagonist -21%[70.6 µM], Luciferase inh inconclusive, HEK293 tox inconclusive and NIH3T3 tox inconclusive.
For OCC1CN(Cc2ccccc2)CC12CCN(Cc1ccccn1)CC2 (stereo not drawn) the results were hNpr1 antagonist -1%, Luciferase inh inactive, HEK293 tox inconclusive and NIH3T3 tox inconclusive.
For COc1cccc(Nc2ccnc(-c3nnc(C)n3C3CCCCC3)c2)c1 the results were hNpr1 antagonist -25%[70.6 µM], Luciferase inh inactive, HEK293 tox 71µM* and NIH3T3 tox 89µM*.
Screening CCCOC(=O)N1CCC(C(=O)Nc2cccc(-c3cccc(F)c3)c2)CC1 returned hNpr1 antagonist inconclusive, Luciferase inh inactive, HEK293 tox 45µM* and NIH3T3 tox inconclusive.
